Compounds without any hit were thinned out: in the full panel of roughly 83,000, 20% have a hit.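 Activity criterion: percent growth below 10, measured after cells in 96-well plates were exposed to a single compound concentration for 48 hours.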 Active and inactive are the calls of the source.
What was measured:
Assay in all cases: NCI-60 one-dose screen, 48 h (100 = growth as untreated, 0 = no growth, -100 = all killed)
[1] = system: NCI-H23 lung; settings: 10 µM unless noted
[2] = system: NCI-H226 lung; settings: 10 µM unless noted
[3] = system: NCI-H322M lung; settings: 10 µM unless noted
[4] = system: HOP-62 NSCLC; settings: 10 µM unless noted
[5] = system: NCI-H460 lung; settings: 10 µM unless noted
[6] = system: 786-0 renal; settings: 10 µM unless noted
[7] = system: MDA-MB-231 breast; settings: 10 µM unless noted
[8] = system: SF-268 CNS; settings: 10 µM unless noted
[9] = system: SF-539 CNS; settings: 10 µM unless noted
[10] = system: M14 melanoma; settings: 10 µM unless noted
[11] = system: HCT-15 colon; settings: 10 µM
[12] = system: U251 CNS; settings: 10 µM unless noted
[13] = system: UACC-62 melanoma; settings: 10 µM unless noted
[14] = system: SK-MEL-28 melanoma; settings: 10 µM unless noted
[15] = system: UO-31 renal; settings: 10 µM unless noted
[16] = system: OVCAR-5 ovarian; settings: 10 µM unless noted
[17] = system: MDA-MB-435 melanoma; settings: 10 µM unless noted
[18] = system: SW-620 colon; settings: 10 µM unless noted
[19] = system: MCF7 breast; settings: 10 µM unless noted
[20] = system: KM12 colon; settings: 10 µM unless noted

Measured: growth

O=C(c1cccs1)C1NO[N+]([O-])=C1c1cccs1 (centres undefined)
inactive: [3] 110% | [4] 89.6% | [5] 82.3% | [7] 86.2% | [8] 109% | [9] 36.3% | [11] 64.9% | [12] 64% | [13] 88.7% | [14] 65.8% | [16] 114% | [17] 72.9% | [19] 81.8% | [20] 74.8%
active: [1] 4.55% | [2] -0.733% | [6] 0.474% | [10] -40.2% | [15] -83.3% | [18] -91.9%

CCOC(=O)Nc1cc(Cl)c([N+](=O)[O-])c(NC(=O)OCC)n1
inactive: [1] 87.8% | [2] 100% | [3] 97.1% | [4] 126% | [5] 109% | [6] 104% | [7] 108% | [8] 75.2% | [9] 107% | [10] 84.8% | [12] 102% | [13] 82.6% | [14] 79% | [15] 99.5% | [16] 104% | [17] 65.4% | [18] 71.3% | [19] 51.4% | [20] 71.3%

NC(Cc1ccc(O)cc1)C(=O)N/N=C/c1ccc(N(CCCl)CCCl)cc1 (centres undefined)
inactive: [1] 69.6% | [2] 46.8% | [3] 102% | [4] 95.4% | [5] 27.1% | [6] 43% | [7] 73.7% | [8] 55.9% | [9] 33.3% | [10] 93.6% | [11] 85.8% | [12] 76.7% | [13] 31.4% | [14] 108% | [15] 52.2% | [16] 115% | [17] 84.7% | [18] 86.9% | [19] 54.5% | [20] 75%

C=CC(O)CN1CC1CC (centres undefined)
inactive: [1] 99% | [2] 105% | [3] 106% | [4] 101% | [5] 100% | [6] 107% | [7] 113% | [8] 106% | [9] 98% | [10] 96.5% | [11] 102% | [12] 93.8% | [13] 92.6% | [14] 105% | [15] 86.3% | [16] 104% | [17] 99.1% | [18] 92% | [19] 94.2% | [20] 106%

O=c1cc[nH]c(=O)o1
inactive: [1] 105% | [2] 98.4% | [3] 105% | [4] 102% | [5] 106% | [6] 98.7% | [7] 117% | [8] 99.9% | [9] 104% | [10] 103% | [11] 104% | [12] 102% | [13] 99.4% | [14] 111% | [15] 93.6% | [16] 109% | [17] 111% | [18] 107% | [19] 96.9% | [20] 103%

O=C(O)c1[nH]c(=O)[nH]c(=O)c1F
inactive: [1] 93% | [2] 86.2% | [3] 92.5% | [4] 124% | [5] 47.9% | [6] 105% | [7] 108% | [8] 86.7% | [9] 82.5% | [10] 86.6% | [11] 93.6% | [12] 87.2% | [13] 79.6% | [14] 94.7% | [15] 65.9% | [16] 104% | [17] 74.7% | [18] 72.7% | [19] 109% | [20] 69.3%

COC(=O)C[Se]C(=O)c1ccccc1OC(C)=O
inactive: [1] 76.2% | [2] 56.3% | [3] 77.5% | [4] 32.7% | [5] 76.5% | [6] 89.8% | [7] 71.3% | [8] 72.3% | [9] 75.1% | [10] 49.3% | [11] 46.4% | [12] 66.3% | [13] 77.8% | [14] 84.1% | [15] 35.7% | [16] 38.6% | [17] 87.9% | [18] 97.8% | [19] 65.5% | [20] 22.1%

C/C(=C\c1cc(C(F)(F)F)n(-c2ccc(N)cc2)n1)[C@@H]1C[C@@H]2O[C@]2(C)CCC[C@H](C)[C@H](O)[C@@H](C)C(=O)C(C)(C)[C@@H](O)CC(=O)O1
active: [5] 3.04% | [6] 8.49% | [7] 0.97% | [8] 6.48% | [9] -18.5% | [10] -14.3% | [11] 9.88% | [12] 3.19% | [17] -22.6% | [19] 7.93% | [20] 5.68%
inactive: [1] 24.4% | [2] 38.9% | [3] 22.2% | [4] 19.2% | [13] 26.8% | [14] 39.1% | [15] 26.6% | [16] 14.7% | [18] 26.5%

From PubChem BioAssay (NCI)
